Results on eight compounds are retold here after PubChem BioAssay (NCI).

SMILES strings stand for the structures. This is part of a sample that, as a whole, favours compounds with a hit. Of some 83,000 tested, about 20% had one in any assay.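 Values shown are percent growth following 48 h exposure of cells in 96-well plates to a single concentration of compound; below 10 was considered active.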 Unmarked numbers belong to inactive results. The source made the active and inactive calls.

Some test systems named below: DU-145 prostate; K-562 leukemia; MALME-3M melanoma; MDA-MB-231 breast; RXF 393 renal; SF-268 CNS; SF-295 CNS; SF-539 CNS; UACC-257 melanoma; M14 melanoma; HCT-15 colon; HT29 colon; SNB-75 CNS; SNB-19 CNS; U251 CNS; PC-3 prostate; SK-MEL-5 melanoma; UACC-62 melanoma; LOX IMVI melanoma; SK-MEL-28 melanoma.
Common to all, as to test: NCI-60 one-dose screen, 48 h (100 = growth as untreated, 0 = no growth, -100 = all killed)
Common to all, as to conditions: 10 µM unless noted

As for `COc1cccc(CCNc2ncnc3c2ncn3Cc2nnc3c4ccccc4c(Cl)nn23)c1`, the growth in the assay on DU-145 prostate was 50.5%; with K-562 leukemia, 61.4%; in the assay on MALME-3M melanoma it was 55.8%; in the assay with MDA-MB-231 breast it was 46.3%; in the assay with RXF 393 renal, 48.7%; with SF-268 CNS it was 49.4%. Further, the growth was 89.9% with SF-295 CNS; 72.6% with SF-539 CNS; 59.5% in the assay with UACC-257 melanoma; 32.2% with M14 melanoma; 45.2% in the assay on HCT-15 colon; 81.7% in the assay on HT29 colon. The growth is 50.5% in the assay with SNB-75 CNS; 74.4% in the assay on SNB-19 CNS; 50.7% with U251 CNS; 59.5% in the assay with PC-3 prostate; 77.1% in the assay with SK-MEL-5 melanoma; 32.9% in the assay with UACC-62 melanoma. Also, the results for the growth in the assay with LOX IMVI melanoma and in the assay with SK-MEL-28 melanoma were 8.78% (active) and 71.6%, respectively.

As to `O=P(O)(O)OCC1OC(n2cnc3c(NCc4ccco4)ncnc32)C(O)C1O` (stereo not given), the growth with DU-145 prostate is -58.5% (active); in the assay on K-562 leukemia, 63.3%; with MALME-3M melanoma, 87.4%; in the assay on MDA-MB-231 breast, -21.5% (active); in the assay with RXF 393 renal, 4.85% (active); in the assay on SF-268 CNS, 29.3%. In addition, the growth with SF-295 CNS is 34.7%; in the assay with SF-539 CNS, 16.1%; with UACC-257 melanoma, 77.6%; in the assay with M14 melanoma it was 34.5%; in the assay on HCT-15 colon it was 5.11% (active); with HT29 colon, 16.7%. Moreover, the growth is 8.93% (active) in the assay with SNB-75 CNS; 31.9% in the assay with SNB-19 CNS; 38.3% with U251 CNS; 9.01% (active) in the assay with PC-3 prostate; 40.2% with SK-MEL-5 melanoma; 45.4% in the assay with UACC-62 melanoma. Moreover, the growth is -30.9% (active) in the assay with LOX IMVI melanoma and 87% with SK-MEL-28 melanoma.

Turning to `Cc1ccc(C(=O)c2ccc(CC(=O)N=Nc3c(O)[nH]c4ccc(Br)cc34)n2C)cc1`, the growth with DU-145 prostate was 97.8%; in the assay with K-562 leukemia it was 83.5%; in the assay with MALME-3M melanoma, 111%; in the assay on MDA-MB-231 breast it was 88.4%; in the assay with RXF 393 renal it was 87%; with SF-268 CNS, 87.7%. Besides, the growth with SF-295 CNS is 99.1%; in the assay with SF-539 CNS, 92.4%; in the assay on UACC-257 melanoma it was 105%; in the assay on M14 melanoma it was 91.3%; in the assay with HCT-15 colon it was 96.7%; in the assay on HT29 colon, 105%. Besides, the growth was 84% with SNB-75 CNS; 89% with SNB-19 CNS; 92.6% with U251 CNS; 89.3% with PC-3 prostate; 95.9% with SK-MEL-5 melanoma; 94.6% with UACC-62 melanoma. Also, the growth is 88.9% in the assay on LOX IMVI melanoma and 102% in the assay on SK-MEL-28 melanoma.

As for `Nc1c(C(=O)Nc2cccc(Cl)c2)sc2nc3c(cc12)CCCC3`, the growth is 104% with DU-145 prostate; 48.3% in the assay on K-562 leukemia; 102% in the assay with MALME-3M melanoma; 93.3% in the assay with MDA-MB-231 breast; 103% in the assay with RXF 393 renal; 102% with SF-268 CNS. Further, the growth is 91.6% in the assay with SF-295 CNS; 86.9% in the assay with SF-539 CNS; 79.1% in the assay with UACC-257 melanoma; 78.6% in the assay on M14 melanoma; 78.8% with HCT-15 colon; 68.2% in the assay with HT29 colon. Moreover, the growth with SNB-75 CNS is 101%; with SNB-19 CNS, 92.2%; with U251 CNS, 89.3%; with PC-3 prostate it was 80.2%; with SK-MEL-5 melanoma, 88.2%; in the assay with UACC-62 melanoma, 70.2%. The growth in the assay with LOX IMVI melanoma is 93%; with SK-MEL-28 melanoma it was 91.1%.

On to `C=C(CNCCO)[C@@H]1CC[C@]2(CO)CC[C@]3(C)[C@H](CC[C@@H]4[C@@]5(C)CCC(N)C(C)(C)[C@@H]5CC[C@]43C)[C@@H]12` (stereo not given in full), for which the growth in the assay with DU-145 prostate is 53%; in the assay on K-562 leukemia, -43.3% (active); in the assay with MALME-3M melanoma, -75.1% (active); in the assay with MDA-MB-231 breast it was 2.59% (active); in the assay on RXF 393 renal, 50.4%; in the assay on SF-268 CNS, 33.1%. Moreover, the growth in the assay on SF-295 CNS was 46.5%; in the assay on SF-539 CNS, -6.75% (active); in the assay with UACC-257 melanoma, -81.5% (active); with M14 melanoma it was -70.2% (active); in the assay on HCT-15 colon, 77%; in the assay on HT29 colon, -22.4% (active). For the same compound, the growth in the assay on SNB-75 CNS is 43.5%; in the assay on SNB-19 CNS it was 53.9%; with U251 CNS, -78.5% (active); in the assay on PC-3 prostate, 61.9%; with SK-MEL-5 melanoma it was -87.8% (active); in the assay on UACC-62 melanoma, 9.7% (active). The growth is -67.8% (active) in the assay on LOX IMVI melanoma and -76.3% (active) with SK-MEL-28 melanoma.

As to `O=C1/C(=C/c2ccc(F)cc2)CN(C(=O)C(Cl)Cl)C/C1=C\c1ccc(F)cc1`, the growth in the assay with DU-145 prostate is -96.5% (active); in the assay with K-562 leukemia it was -6.01% (active); in the assay on MALME-3M melanoma, -34.9% (active); in the assay on MDA-MB-231 breast, -39.8% (active); with RXF 393 renal, -91.8% (active); in the assay on SF-268 CNS, -30.9% (active). The growth in the assay on SF-295 CNS was -75.9% (active); in the assay on SF-539 CNS, -97% (active); with UACC-257 melanoma, -43.3% (active); in the assay with M14 melanoma it was -68.5% (active); with HCT-15 colon, -57.9% (active); in the assay on HT29 colon it was -24.7% (active). Further, the growth was -61.2% (active) with SNB-75 CNS; -87% (active) in the assay with SNB-19 CNS; -95.5% (active) with U251 CNS; -74.3% (active) in the assay on PC-3 prostate; -64.9% (active) with SK-MEL-5 melanoma; -61.1% (active) with UACC-62 melanoma. The growth was -90.2% (active) in the assay on LOX IMVI melanoma and -72.1% (active) in the assay on SK-MEL-28 melanoma.

For the compound `O=C(/C=C/c1cccc(Cl)c1Cl)Nc1ncc(Cc2ccccc2Cl)s1`, the growth in the assay on DU-145 prostate was 53.3%; in the assay with K-562 leukemia it was 13.4%; in the assay on MALME-3M melanoma it was 62.1%; with MDA-MB-231 breast, 75%; in the assay on RXF 393 renal, 37.8%; in the assay with SF-268 CNS, 82.2%. Besides, the growth with SF-295 CNS was 21.4%; in the assay with SF-539 CNS it was 11.5%; in the assay with UACC-257 melanoma, 78.1%; in the assay on M14 melanoma, 12.5%; in the assay with HCT-15 colon it was 21.1%; in the assay on HT29 colon, 11.9%. The growth was 36.4% in the assay on SNB-75 CNS; 47.2% with SNB-19 CNS; 50.9% in the assay on U251 CNS; 56.5% in the assay with PC-3 prostate; 45.8% with SK-MEL-5 melanoma; 42.7% with UACC-62 melanoma. In addition, the growth in the assay on LOX IMVI melanoma was 44.7%; in the assay with SK-MEL-28 melanoma it was 58.6%.

In the case of `C=C(C)[C@@H]1CC[C@]2(C(N)=O)CC[C@]3(C)[C@H](CC[C@@H]4[C@@]5(C)CC[C@H](OCCC#N)C(C)(C)[C@@H]5CC[C@]43C)[C@@H]12`, the growth in the assay on DU-145 prostate was 94.7%; in the assay on K-562 leukemia it was 74.3%; in the assay on MALME-3M melanoma it was 101%; with MDA-MB-231 breast, 73.2%; with RXF 393 renal it was 86.8%; in the assay with SF-268 CNS, 74.1%. The growth with SF-295 CNS was 79.5%; in the assay on SF-539 CNS it was 91.6%; in the assay on UACC-257 melanoma, 101%; in the assay on M14 melanoma it was 90.2%; with HCT-15 colon, 80.9%; in the assay with HT29 colon it was 84.7%. The growth in the assay on SNB-75 CNS is 85.9%; in the assay on SNB-19 CNS, 81.2%; with U251 CNS it was 87.7%; in the assay on PC-3 prostate, 68.8%; with SK-MEL-5 melanoma, 93.3%; in the assay on UACC-62 melanoma, 67.1%. Also, the growth was 87.1% in the assay on LOX IMVI melanoma and 92.8% with SK-MEL-28 melanoma.
